According to ChEMBL document CHEMBL3988442, “University of Dundee, Small-Polar-MMV Screening Library” (2021):
For some of these results: Potency and affinity values are given separately.

How the values were obtained:
Set-up in all cases: scale not given: direction of the effect not stated beside the values
[1] = molecular target: Protein translocase subunit SecA (Escherichia coli (strain K12)) (UniProt P10408); test: Assay to Identify E. coli SecA ATPase Inhibitors; format: functional; conditions: 30 µM
Sequence of Protein translocase subunit SecA (Escherichia coli (strain K12)) (P10408 whole entry): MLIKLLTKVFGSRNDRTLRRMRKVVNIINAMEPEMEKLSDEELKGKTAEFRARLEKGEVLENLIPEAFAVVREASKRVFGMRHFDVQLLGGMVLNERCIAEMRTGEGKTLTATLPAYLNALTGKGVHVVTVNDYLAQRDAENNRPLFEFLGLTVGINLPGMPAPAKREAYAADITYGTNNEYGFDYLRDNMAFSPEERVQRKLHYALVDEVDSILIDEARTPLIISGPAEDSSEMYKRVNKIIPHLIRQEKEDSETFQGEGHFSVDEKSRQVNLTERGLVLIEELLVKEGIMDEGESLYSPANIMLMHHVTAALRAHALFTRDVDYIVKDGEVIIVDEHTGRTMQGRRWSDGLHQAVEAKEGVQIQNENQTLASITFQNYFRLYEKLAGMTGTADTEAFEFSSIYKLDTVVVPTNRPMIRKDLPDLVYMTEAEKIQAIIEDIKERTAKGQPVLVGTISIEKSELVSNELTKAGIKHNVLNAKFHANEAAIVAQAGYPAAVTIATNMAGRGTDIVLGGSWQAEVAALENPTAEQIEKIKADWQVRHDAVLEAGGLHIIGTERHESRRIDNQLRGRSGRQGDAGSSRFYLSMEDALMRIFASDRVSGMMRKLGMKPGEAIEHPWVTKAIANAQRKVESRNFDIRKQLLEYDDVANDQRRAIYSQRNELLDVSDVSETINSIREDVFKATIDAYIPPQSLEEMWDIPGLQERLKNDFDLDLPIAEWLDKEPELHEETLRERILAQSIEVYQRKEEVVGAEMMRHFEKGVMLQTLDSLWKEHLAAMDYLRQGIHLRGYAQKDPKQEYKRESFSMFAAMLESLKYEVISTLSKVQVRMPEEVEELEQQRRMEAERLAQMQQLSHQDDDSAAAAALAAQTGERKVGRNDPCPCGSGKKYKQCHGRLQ

[2] = molecular target: T1, Ubiquitin-activating enzyme e1, putative (Leishmania donovani (strain BPK282A1)) (UniProt E9BSI1); test: Leishmania donovani Ubiquitin Activating Enzyme (LdE1); format: functional; conditions: 30 µM
T1 sequence (whole entry): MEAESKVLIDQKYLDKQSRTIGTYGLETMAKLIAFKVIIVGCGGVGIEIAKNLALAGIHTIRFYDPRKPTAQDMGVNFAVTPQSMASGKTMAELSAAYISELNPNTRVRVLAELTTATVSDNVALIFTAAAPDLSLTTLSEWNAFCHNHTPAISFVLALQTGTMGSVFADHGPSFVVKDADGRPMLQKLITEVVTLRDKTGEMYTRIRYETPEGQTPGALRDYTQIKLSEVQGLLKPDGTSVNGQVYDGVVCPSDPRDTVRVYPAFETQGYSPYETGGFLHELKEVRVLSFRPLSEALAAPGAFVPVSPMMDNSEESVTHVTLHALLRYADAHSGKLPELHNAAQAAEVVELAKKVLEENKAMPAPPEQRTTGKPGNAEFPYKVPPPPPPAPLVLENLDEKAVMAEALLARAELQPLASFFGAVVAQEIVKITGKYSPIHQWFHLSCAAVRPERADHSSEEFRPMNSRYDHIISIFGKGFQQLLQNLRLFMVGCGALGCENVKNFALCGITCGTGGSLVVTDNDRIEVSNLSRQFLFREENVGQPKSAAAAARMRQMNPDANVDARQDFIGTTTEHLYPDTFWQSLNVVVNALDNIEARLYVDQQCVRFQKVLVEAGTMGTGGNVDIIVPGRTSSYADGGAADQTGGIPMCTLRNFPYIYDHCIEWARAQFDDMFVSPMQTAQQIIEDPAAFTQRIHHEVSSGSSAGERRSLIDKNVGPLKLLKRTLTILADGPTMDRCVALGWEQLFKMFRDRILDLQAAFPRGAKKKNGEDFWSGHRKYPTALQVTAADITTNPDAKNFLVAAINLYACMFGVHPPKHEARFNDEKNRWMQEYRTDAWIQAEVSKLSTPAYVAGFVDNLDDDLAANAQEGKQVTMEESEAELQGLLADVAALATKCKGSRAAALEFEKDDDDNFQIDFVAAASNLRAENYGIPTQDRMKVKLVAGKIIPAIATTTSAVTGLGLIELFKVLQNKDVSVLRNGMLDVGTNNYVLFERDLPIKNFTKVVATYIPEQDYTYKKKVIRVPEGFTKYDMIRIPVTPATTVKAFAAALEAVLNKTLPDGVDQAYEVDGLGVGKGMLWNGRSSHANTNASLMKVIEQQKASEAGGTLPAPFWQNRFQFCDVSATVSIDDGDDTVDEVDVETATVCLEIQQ

[3] = molecular target: AMP-activated protein kinase, AMPK (Homo sapiens) (UniProt P54646+O43741+P54619+Q9UGJ0+Q9Y478+Q13131+Q9UGI9); test: AMP-dependent Kinase enzyme assay. An in vitro enzyme assay that detects ADP turnover that is directly proportional to AMPK activity. This uses naive AMPK that is activated during the assay with MK-8722; format: functional; conditions: 30 µM
[4] = molecular target: Sialic acid-binding Ig-like lectin 9 (Homo sapiens) (UniProt Q9Y336); test: Hs-Siglec9 ALPHAscreen SOP 20170721; conditions: 10 µM
Sequence of Sialic acid-binding Ig-like lectin 9 (Homo sapiens) (Q9Y336 whole entry): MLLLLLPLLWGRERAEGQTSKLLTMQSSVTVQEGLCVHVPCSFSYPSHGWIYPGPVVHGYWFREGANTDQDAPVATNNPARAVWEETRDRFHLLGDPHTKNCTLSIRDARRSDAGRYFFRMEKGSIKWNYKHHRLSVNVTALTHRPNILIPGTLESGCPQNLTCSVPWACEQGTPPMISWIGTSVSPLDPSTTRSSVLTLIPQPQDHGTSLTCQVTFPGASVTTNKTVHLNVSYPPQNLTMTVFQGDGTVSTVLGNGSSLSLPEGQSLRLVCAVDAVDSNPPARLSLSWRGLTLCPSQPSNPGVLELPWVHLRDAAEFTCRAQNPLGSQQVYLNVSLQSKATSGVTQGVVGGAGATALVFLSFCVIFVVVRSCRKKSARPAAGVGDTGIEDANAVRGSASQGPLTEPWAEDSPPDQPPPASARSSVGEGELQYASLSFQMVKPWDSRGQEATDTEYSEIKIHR

[5] = tested on: Trypanosoma cruzi; test: Trypanosoma cruzi phosphomannomutase and mannose-1-phosphate guanylyltransferase assay; format: functional; conditions: 10 µM
[6] = molecular target: T2, Arginase-2, mitochondrial (Homo sapiens) (UniProt P78540); test: in vitro enzyme assay to detect the production of urea directly proportional to the activity of Arginase II; format: functional; conditions: 33.3 µM; note: in the data most compounds retested in dose-response had high values
T2 sequence (whole entry): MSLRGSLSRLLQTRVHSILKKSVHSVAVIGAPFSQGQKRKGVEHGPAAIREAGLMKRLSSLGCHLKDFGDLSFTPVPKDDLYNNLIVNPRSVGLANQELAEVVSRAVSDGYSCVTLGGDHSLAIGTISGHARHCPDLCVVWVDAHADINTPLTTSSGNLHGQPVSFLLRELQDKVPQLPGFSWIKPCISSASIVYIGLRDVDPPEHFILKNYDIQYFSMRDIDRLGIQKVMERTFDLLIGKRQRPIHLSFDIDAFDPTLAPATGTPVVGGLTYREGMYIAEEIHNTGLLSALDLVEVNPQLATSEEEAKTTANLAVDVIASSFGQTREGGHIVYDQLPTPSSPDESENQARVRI

[7] = molecular target: T3, Proteasome subunit beta (Trypanosoma cruzi) (UniProt O96673); test: Trypanosoma cruzi proteasome chymotrypsin-like activity (TcProtChymo) assay.; note: in the data most compounds retested in dose-response had high values; format: functional; conditions: 9.37 µM
T3 sequence (whole entry): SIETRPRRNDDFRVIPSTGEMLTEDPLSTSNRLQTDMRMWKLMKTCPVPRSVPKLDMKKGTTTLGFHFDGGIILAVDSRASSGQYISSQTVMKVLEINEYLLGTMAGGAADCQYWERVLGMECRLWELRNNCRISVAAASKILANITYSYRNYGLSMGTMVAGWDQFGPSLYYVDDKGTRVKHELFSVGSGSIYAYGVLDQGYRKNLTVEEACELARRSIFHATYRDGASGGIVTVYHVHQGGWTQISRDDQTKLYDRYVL

[8] = species: Homo sapiens; test: To identify inhibition of the IFN signalling (Jak-Stat) pathway via expression of an eGFP reporter gene under the control of an IFN-stimulated response element (ISRE) containing MxA promoter.; format: functional; conditions: 30 µM
[9] = molecular target: T4, Tyrosyl-tRNA synthetase, putative (Trypanosoma cruzi (strain CL Brener)) (UniProt Q4DSP6); test: Trypanosoma cruzi tyrosyl tRNA synthetase (TcYRS) _High Tyrosine SOP; format: functional; conditions: 30 µM; note: in the data most compounds retested in dose-response had high values
T4 sequence (whole entry): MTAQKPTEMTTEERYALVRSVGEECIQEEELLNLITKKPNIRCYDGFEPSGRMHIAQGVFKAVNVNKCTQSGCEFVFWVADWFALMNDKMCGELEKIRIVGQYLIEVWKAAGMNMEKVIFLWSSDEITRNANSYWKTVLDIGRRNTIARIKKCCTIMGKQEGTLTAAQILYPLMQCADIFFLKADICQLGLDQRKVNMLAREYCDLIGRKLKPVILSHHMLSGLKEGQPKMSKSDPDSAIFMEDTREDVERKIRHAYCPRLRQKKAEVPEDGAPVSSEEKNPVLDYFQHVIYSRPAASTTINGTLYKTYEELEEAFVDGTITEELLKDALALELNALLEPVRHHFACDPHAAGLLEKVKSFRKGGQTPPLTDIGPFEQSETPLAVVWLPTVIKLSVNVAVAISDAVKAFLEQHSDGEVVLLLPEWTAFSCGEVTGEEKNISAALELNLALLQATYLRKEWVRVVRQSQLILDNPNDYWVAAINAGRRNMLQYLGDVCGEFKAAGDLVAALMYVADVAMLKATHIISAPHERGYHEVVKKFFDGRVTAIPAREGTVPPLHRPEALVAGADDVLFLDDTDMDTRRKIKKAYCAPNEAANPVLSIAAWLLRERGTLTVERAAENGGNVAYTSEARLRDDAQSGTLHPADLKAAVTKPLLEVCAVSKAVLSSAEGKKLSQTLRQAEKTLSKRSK

[10] = molecular target: T4, Tyrosyl-tRNA synthetase, putative (Trypanosoma cruzi (strain CL Brener)); test: Trypanosoma cruzi tyrosyl tRNA synthetase (TcYRS) SOP; format: functional; conditions: 30 µM
[11] = molecular target: Chromo domain-containing protein 1 (Saccharomyces cerevisiae (strain ATCC 204508 / S288c) (Baker's yeast)) (UniProt P32657); test: ScCHD-1 Enzyme Inhibition Assay; format: functional; conditions: 30 µM; note: in the data most compounds retested in dose-response had high values
Sequence of Chromo domain-containing protein 1 (Saccharomyces cerevisiae (strain ATCC 204508 / S288c) (Baker's yeast)) (P32657 whole entry, the tested form may be a part): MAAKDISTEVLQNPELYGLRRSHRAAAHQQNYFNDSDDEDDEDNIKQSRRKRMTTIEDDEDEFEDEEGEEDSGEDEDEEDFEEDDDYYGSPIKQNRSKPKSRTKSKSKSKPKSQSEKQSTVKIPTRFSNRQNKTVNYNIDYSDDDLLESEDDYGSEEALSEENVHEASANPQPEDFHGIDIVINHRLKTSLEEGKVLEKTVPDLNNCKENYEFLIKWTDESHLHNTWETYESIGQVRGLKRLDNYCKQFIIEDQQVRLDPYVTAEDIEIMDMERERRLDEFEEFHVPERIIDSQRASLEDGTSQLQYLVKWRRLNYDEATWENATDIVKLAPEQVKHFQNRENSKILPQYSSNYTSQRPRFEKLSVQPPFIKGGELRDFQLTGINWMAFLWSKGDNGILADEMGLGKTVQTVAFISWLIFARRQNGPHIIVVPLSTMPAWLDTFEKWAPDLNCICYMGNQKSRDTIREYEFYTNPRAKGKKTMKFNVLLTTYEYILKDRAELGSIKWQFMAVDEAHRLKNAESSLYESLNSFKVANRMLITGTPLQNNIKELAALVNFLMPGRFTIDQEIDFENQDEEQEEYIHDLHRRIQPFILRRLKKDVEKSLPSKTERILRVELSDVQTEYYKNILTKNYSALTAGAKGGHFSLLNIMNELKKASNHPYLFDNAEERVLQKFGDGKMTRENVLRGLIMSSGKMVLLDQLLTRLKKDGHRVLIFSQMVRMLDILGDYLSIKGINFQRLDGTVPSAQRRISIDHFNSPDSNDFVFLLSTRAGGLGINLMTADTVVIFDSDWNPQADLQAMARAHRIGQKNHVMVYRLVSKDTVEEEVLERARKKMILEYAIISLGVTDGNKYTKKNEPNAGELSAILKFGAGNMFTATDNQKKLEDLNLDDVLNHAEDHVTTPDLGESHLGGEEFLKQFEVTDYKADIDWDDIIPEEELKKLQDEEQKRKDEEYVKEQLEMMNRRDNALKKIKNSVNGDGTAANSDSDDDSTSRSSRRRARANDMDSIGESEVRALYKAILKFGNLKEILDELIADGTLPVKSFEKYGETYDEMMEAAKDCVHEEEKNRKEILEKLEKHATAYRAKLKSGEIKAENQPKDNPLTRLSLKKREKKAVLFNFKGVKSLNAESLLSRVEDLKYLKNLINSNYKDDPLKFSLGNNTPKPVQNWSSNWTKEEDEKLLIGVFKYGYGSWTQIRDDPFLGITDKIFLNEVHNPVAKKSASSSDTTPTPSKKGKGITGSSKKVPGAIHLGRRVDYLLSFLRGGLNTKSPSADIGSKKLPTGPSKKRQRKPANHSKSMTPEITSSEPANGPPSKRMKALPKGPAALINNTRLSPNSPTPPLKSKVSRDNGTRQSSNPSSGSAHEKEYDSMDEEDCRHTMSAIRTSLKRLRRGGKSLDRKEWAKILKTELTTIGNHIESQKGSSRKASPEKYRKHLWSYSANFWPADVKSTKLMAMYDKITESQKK

Compound | Percent Effect [1] | Percent Effect [2] | Percent Effect [3] | Percent Effect [4] | Percent Effect [5] | Percent Effect [6] | Percent Effect [7] | Percent Effect [8] | Percent Effect [9] | Percent Effect [10] | Percent Effect [11]
CNS(=O)(=O)c1ccc(C(=O)N2CCCC2Cc2ccccc2)o1 (configuration not stated) | -3.24% | -42.1% | 1.36% | -2.48% | 2.52% | 1.8% | 12.6% | 16.6% | 4.43% | 16.1% | -9.41%
O=C([C@H]1C[C@H]2OCC[C@H]2N(CCc2ccccc2)C1)N1CCCCO1 | -4.49% | 5.41% | 7.77% | -1.67% | -0.0978% | 3.5% | 11.4% | -14.2% | 5.41% | 15.4% | 6.02%
CN(C)c1ncc(CN2CCOC(C(=O)Nc3ccccc3)C2)cn1 (configuration not stated) | -0.531% | 16% | 2.21% | -8.34% | 2.36% | 71.6% | 18.6% | 23.5% | 3.19% | 14.1% | -7.74%
CN(C(=O)c1ccccn1)c1nc2c(s1)CCc1c-2cnn1C | -3.06% | 52.7% | 11% | -2.4% | 4.94% | -4.41% | 11.5% | 16.9% | -4.3% | 1.3% | -15.7%
O=C(CN1CCCCC1C1OCCO1)Nc1ccc(F)c(F)c1 (configuration not stated) | -3.75% | 5.41% | 1.85% | -4.88% | -1.95% | 0% | 6.68% | 17.6% | 1.98% | 6.1% | 2.05%
CCn1cnnc1CNC(=O)CCC(=O)c1ccc2c(c1)OCCO2 | -8.9% | 16.2% | -8.33% | 6.97% | 6.7% | -10% | 15.3% | 11.5% | 10.3% | 23.5% | -8.22%
CC(C)c1ncc2c(n1)CN(Cc1nc(-c3ccoc3)no1)CC2 | -2.65% | 10.8% | -16.9% | 5.18% | 0.0929% | -0.185% | 6.46% | 12.5% | 9.9% | 3.66% | 11.7%
CCc1nc(CN(CC(N)=O)C(C)C)cs1 | -2.67% | 17.7% | 0.603% | 3.91% | 1.23% | -1.14% | 7.78% | 7.33% | 10.3% | 21.5% | -2.93%
CN1CCN(C(=O)c2ccc(=O)n(C)c2)c2ccccc21 | -6.34% | 18.9% | -11% | 20.6% | 3.25% | -0.554% | 2.51% | 6.73% | 16.8% | 25.6% | -6.38%
CN(C)CC1CN(Cc2csc(C3CCCC3)n2)CCO1 (configuration not stated) | -2.18% | 5.26% | -6.29% | 9.69% | 6.63% | 0.36% | 7.02% | -33% | 8.37% | 16.1% | 4.62%
Cc1ccc2c(c1)CN(C(=O)c1ccccc1F)C(CN(C)C)CO2 (configuration not stated) | -0.708% | 12.2% | 14.3% | -7.4% | -5.73% | -4.41% | 11.7% | 0.0165% | 1.07% | 3.9% | -10%
c1cnnc(N2CCCC(NCc3ccc(-n4ccnc4)cc3)C2)c1 (configuration not stated) | -1.81% | 2.6% | 5.74% | 12% | -0.49% | 1.9% | 8.33% | 3.55% | 0.952% | 0% | -13.3%
CC(C)(C)C(=O)N1CCC(c2nc(O)cc(-c3ccccn3)n2)CC1 | -0.499% | 12.2% | 8.91% | -7.12% | -0.79% | -5.34% | 12% | 11.1% | 2.15% | 1.3% | -8.6%
Cc1cc(CNc2ccc(C(=O)N3CCCC(C)C3)cc2C)no1 (configuration not stated) | -4.07% | 10.4% | 0.477% | -5.45% | -6.18% | -1.42% | 3.72% | 37.9% | 5.83% | 14.6% | -5.48%
Cn1cccc1C1CCCN1C(=O)NCCCn1cccn1 (configuration not stated) | -1.96% | 2.67% | -3.95% | -0.718% | -0.0974% | -2.08% | 6.28% | 8.34% | 4.92% | 8.64% | -1.47%
CCc1nc(CN2CCCC(NCc3cc(C)no3)C2)no1 (configuration not stated) | -1.34% | -28.6% | 1.07% | -1.38% | 3.82% | -3.16% | 5.42% | 5.74% | 3.81% | 7.06% | -11.5%
Cn1nnc2c1CCN(Cc1ccccc1)C2COCC1CC1 (configuration not stated) | -1.15% | 2.67% | -10.3% | -0.164% | 3.15% | 2.1% | 5.9% | 8.15% | 14.9% | 24.4% | -11.1%
